Screening results: PubChem, National Center for Advancing Translational Sciences (NCATS)
A selection: hits, their analogues and other compounds. The true share with any hit is near 12%.
Sfp PPTase inh – blocks B. subtilis Sfp PPTase activity | Potency, µM, hits mostly inhibitors | Q9F4F7 | Biochemical Sfp PPTase activity, qHTS | actives 3.5% (n = 310,000);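 also: the enzyme is Sfp with the accession as filed and its product quenches rhodamine fluorescence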
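Fluorescence-quenching assay: 15 nM Sfp-PPTase preincubated 15 min at room temperature with compound, then 5 uM rhodamine-CoA and 12.5 uM BHQ-2-labelled YbbR peptide added. Fluorescence (ex 525/em 598 nm) read at start and after 30 min; difference gives rate.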
G9a block – blocks human histone lysine methyltransferase G9a | Q96KQ7 | G9a H3K9 monomethylation, AlphaScreen, 2 h | Potency, µM (series often up to 102 µM), hits mostly inhibitors | actives 8.8% (n = 350,000); also: nearly all actives have a fitted effect of over 75% in size
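Compounds were preincubated with 20 nM G9a for 15 min, after which biotinylated H3K9 peptide (500 nM) and SAM (20 uM) started a 2 h room-temperature reaction. Monomethylated product was quantified by antibody-based AlphaScreen chemiluminescence.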
HP1b chromo inh – inhibitors of HP1-beta chromodomain binding to methylated histone tails. AlphaScreen HP1-beta / biotin-H3K9me3 peptide binding. Potency, µM (highest dose often 114 µM), most hits filed as inhibitors. actives 0.56% (n = 390,000). AID 540317; also: nearly all actives have a fitted effect of over 70% in size
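Compound inhibition of the preformed complex between 50 nM HP1-beta and 50 nM biotinylated H3K9me3 peptide was read by AlphaScreen. Buffer was PBS pH 7.4 with 0.01% Tween-20. Incubations ran 30 min at room temperature, with 10 ug/mL donor/acceptor beads.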
JMJD2A Tudor inh – inhibitors of human JMJD2A Tudor domain | O75164 | AlphaScreen JMJD2A-Tudor / H3K4me3 peptide binding | Potency, µM (titrated, usually from 114 µM), usual class: inhibitors | actives 4.4% (n = 390,000); also: nearly all actives have a fitted effect of over 50% in size
PLK1 PBD inh – inhibitors of human PLK1 polo-box domain binding; actives 2.8% (n = 360,000); AID 720504; Potency, µM, actives largely listed as inhibitors; Plk1 PBD binding of FITC phosphopeptide, fluorescence polarization; P53350; also: series mostly up to about 57 µM; nearly all actives have a fitted effect of over 65% in size
BAZ2B block – BAZ2B (human) inhibition; Potency, µM (highest dose often 114 µM), most hits filed as inhibitors; AlphaScreen BAZ2B-H3K14Ac peptide displacement; actives 4.4% (n = 360,000); Q9UIF8; also: nearly all actives have a fitted effect of over 60% in size
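AlphaScreen luminescence quantifies BAZ2B engagement of H3K14Ac peptide; the protein and biotinylated peptide are both at 50 nM final, buffer PBS pH 7.4 with 0.01% Tween-20, all steps at room temperature.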
Hits are given with their value; [ ] = another dose, or the depositor's remark. Calls follow the shape of the dose curve; as a rule, active = well fitted curve in the direction sought with a large enough effect; inconclusive = small, poorly fitted or top-dose-only effect, or another doubt; inactive = no such curve, though single readings can be large; an effect the other way counts as inactive or inconclusive.

Screening CCN(CC)CCCCN1c2ccccc2Oc2ccc(Cl)cc21 returned Sfp PPTase inh inactive.
`COc1ccc(CCNCc2ccccc2F)cc1OC` gave Sfp PPTase inh inactive, G9a block inactive, HP1b chromo inh inactive, JMJD2A Tudor inh inactive, PLK1 PBD inh inactive and BAZ2B block inactive.
CCOC(=O)NC(O)C(Cl)(Cl)Cl (stereo not given) was read as Sfp PPTase inh inactive and G9a block inactive[12.7 µM].
`CN(C(=O)COc1nc2ccccc2s1)c1ccccc1` gave Sfp PPTase inh inactive.
Clc1ccc(C(Cl)(Cl)Cl)c(Cl)c1 was read as G9a block inactive[0.501 µM], HP1b chromo inh inactive, JMJD2A Tudor inh inactive, PLK1 PBD inh 10.6µM and BAZ2B block inactive.
COc1ccc(C(c2nnnn2CC2CCCO2)N2CCN(c3ccccc3)CC2)cc1 (stereo not given) was read as Sfp PPTase inh inconclusive, G9a block inactive, HP1b chromo inh inactive, JMJD2A Tudor inh inconclusive, PLK1 PBD inh inactive and BAZ2B block 50µM.
Screening C=CCn1c(-c2ccc([N+](=O)[O-])cc2)n[nH]c1=S returned Sfp PPTase inh inactive, G9a block 5.62µM, HP1b chromo inh inactive, JMJD2A Tudor inh 8.91µM, PLK1 PBD inh inactive and BAZ2B block inactive.
Nc1ccc2ccc3cccc[n+]3c2c1 was read as Sfp PPTase inh inactive, G9a block 35µM, HP1b chromo inh inactive, JMJD2A Tudor inh inactive, PLK1 PBD inh 0.67µM and BAZ2B block inactive.
For COc1ccccc1N1C(=O)CC(=O)NC1=O the results were Sfp PPTase inh inactive, G9a block inactive, HP1b chromo inh inactive, JMJD2A Tudor inh inactive, PLK1 PBD inh inactive and BAZ2B block 50µM.
CCOC(=O)c1ccc(NC(c2ccc(N(C)C)cc2)P(=O)(OC(C)C)OC(C)C)cc1 (stereo not given) was read as Sfp PPTase inh inactive, G9a block 35µM, HP1b chromo inh inconclusive, JMJD2A Tudor inh 50µM, PLK1 PBD inh inactive and BAZ2B block 32µM.
Screening C=CCN1C(=O)NC(=O)C(Cc2ccc(OC)c(OC)c2)C1=O (stereo not given) returned Sfp PPTase inh inconclusive, G9a block inconclusive, HP1b chromo inh inactive, JMJD2A Tudor inh inactive, PLK1 PBD inh inactive and BAZ2B block inactive.
Screening Cc1cc(C)c(N)cc1C returned G9a block inactive[0.501 µM], HP1b chromo inh inactive, JMJD2A Tudor inh inactive, PLK1 PBD inh inactive and BAZ2B block inactive.
`O=C(/C=C\c1ccc(Cl)cc1)N[C@@]12CCC(=O)[C@@H]3Oc4c(O)ccc5c4[C@@]31CCN(CC1CC1)[C@@H]2C5` gave Sfp PPTase inh inactive.
For CC1=CC(=C2C(=O)NC(=O)NC2=O)C=C(C(F)(F)F)N1Cc1ccccc1 the results were Sfp PPTase inh inactive, HP1b chromo inh inactive, JMJD2A Tudor inh inactive, PLK1 PBD inh inactive and BAZ2B block inactive.
Screening CCC(C)C1NC(=O)C(C(C)=O)=C1O (stereo not given) returned Sfp PPTase inh inactive, G9a block inactive[12.7 µM], HP1b chromo inh inactive, JMJD2A Tudor inh inactive, PLK1 PBD inh inactive and BAZ2B block 50µM.
CN1Cc2c(ccc3c2OCO3)[C@@H]2[C@@H](O)Cc3cc4c(cc3[C@@H]21)OCO4 was read as Sfp PPTase inh inactive and G9a block inactive[21.5 µM].
COc1ccc(Nc2nc(N)nc(CSc3nc4ccccc4s3)n2)cc1 was read as G9a block inconclusive, HP1b chromo inh inactive, JMJD2A Tudor inh inconclusive and BAZ2B block inactive.
For COc1cc2[nH]c(=O)n(CCCCCC(=O)N3CCN(c4cccc(C(F)(F)F)c4)CC3)c(=O)c2cc1OC the results were G9a block inactive, HP1b chromo inh inactive, JMJD2A Tudor inh inconclusive and BAZ2B block inactive.
Screening Cn1c(O)c(C=Nc2ccccc2Sc2ccccc2)c(=O)n(C)c1=O returned Sfp PPTase inh inactive, G9a block inactive, HP1b chromo inh inactive, JMJD2A Tudor inh inactive, PLK1 PBD inh inactive and BAZ2B block inactive.
`COc1cccc(C(=O)c2cn(CC(=O)Nc3cc(Cl)c(OC)cc3OC)c3nc(C)ccc3c2=O)c1` gave G9a block inactive, HP1b chromo inh inactive, JMJD2A Tudor inh inactive and BAZ2B block inactive.
Screening O=[N+]([O-])c1ccc(N2CCOCC2)c2c1no[n+]2[O-] returned PLK1 PBD inh inactive.
